Test results published in PubChem BioAssay.
The source made the active and inactive calls. Unless noted, no rule for the calls is given here.

Legend:
[1] = test system: Wnt5a (protein binding on small-molecule microarray); assay: small molecules binding Wnt5a protein – biophysical, small-molecule microarray, 635/667 nm fluorescence, primary screen (AID 1142); conditions: 635 nm fluorescence, higher = more signal;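 also: fluorescence read at 667 nm with signal to noise per printed feature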
[2] = ATP-based viability of Huh7 replicon cells – cell-based, CellTiter-Glo luminescence, basal, 48 h, cytotoxicity control for HCV replication inhibitor project, primary screen (AID 1143); conditions: higher = more signal, called active from +8 up or from −8 down;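 also: Huh7 hepatoma cells carrying a hepatitis C replication reporter with no stimulus; test concentration not given here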
[3] = Pseudomonas biofilm growth suppression – PAO1 strain, BacTiter-Glo luminescence, LB-PBS, primary screen (AID 1144); conditions: P. aeruginosa PAO1 biofilm, 12 h, higher = more signal
[4] = basal CRE-LacZ reporter activity in PC12 – cell-based, unstimulated, primary screen (AID 1145); conditions: no forskolin, luminescence, 4.5 h, higher = more signal, called active from +8 up or from −8 down
[5] = forskolin-driven CRE-LacZ activity in PC12 – cell-based, CRE-LacZ reporter, forskolin-stimulated, primary screen (AID 1146); conditions: luminescence, 4.5 h, higher = more signal, called active from +8 up or from −8 down;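 also: PC12 cells with 6xCRE LacZ reporter stimulated by forskolin 10 µM; beta-galactosidase reporter signal reflecting CREB driven transcription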
[6] = target: Streptavidin (Streptomyces avidinii) (UniProt P22629); assay: compounds binding control protein streptavidin – biophysical, small-molecule microarray, 635/667 nm fluorescence, artefact control for SMM compound annotation, primary screen (AID 1147); conditions: higher = more signal;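 also: signal reflects streptavidin binding to arrayed compounds as a control protein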
[7] = probe aInhba binding on compound microarray – biochemical, small-molecule microarray, 635/667 nm fluorescence, primary screen (AID 1148); conditions: higher = more signal;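 also: score merges 667nm spot fluorescence with signal-to-noise for antibody binding to printed compounds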
[8] = target: Torsin-1A (Homo sapiens) (UniProt O14656); assay: TOR1A wild-type binding on microarray – cell lysate, small-molecule microarray, lysate, 635/667 nm, primary screen (AID 1149); conditions: COS7 hTOR1A-WT lysate, 635 nm fluorescence, higher = more signal
[9] = target: Torsin-1A (Homo sapiens) (UniProt O14656); assay: torsin A mutant lysate binding on microarrays – cell lysate, small-molecule microarray, COS7 lysate, 635/667 nm fluorescence, primary screen (AID 1150); conditions: COS7 hTOR1A mutant lysate, 635 nm fluorescence, higher = more signal;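 also: score pools 667 nm emission and signal to noise measuring lysate protein binding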
[10] = test system: Sonic hedgehog protein (Shh); assay: Sonic hedgehog microarray binding compounds – biochemical, small-molecule microarray, 635/667 nm fluorescence, primary screen (AID 1151); conditions: 635 nm fluorescence, higher = more signal;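 also: Shh protein binding to compounds spotted on small-molecule microarray slides; score combines spot fluorescence intensity with signal-to-noise across triplicate slides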
[11] = optical density shifts of acrAB sulA E. coli – strain DRC41, OD650, 48 h, E. coli filamentation inducer project, primary screen (AID 1152); conditions: higher = more signal, called active from +8 up or from −8 down;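 also: E. coli MC1000 strain DRC41 lacking acrAB efflux pump and sulA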
[12] = probe aLefty1 binding on compound microarray – biochemical, small-molecule microarray, 635/667 nm fluorescence, primary screen (AID 1153); conditions: higher = more signal;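 also: score merges spot fluorescence with signal-to-noise ratio from the scanned slide images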
[13] = plasmodial surface anion channel blockers, osmotic lysis – cell-based, P. falciparum Indochina, OD700, 1 h, primary screen (AID 1154); conditions: P. falciparum Indochina infected RBC osmotic lysis, higher = more signal, called active from +8 up or from −8 down
[14] = plasmodial surface anion channel blockers, osmotic lysis – cell-based, P. falciparum Indochina, OD700, 2 h, primary screen (AID 1155);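 also: lysis reports solute entry through the parasite surface anion channel PSAC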; conditions: P. falciparum Indochina infected erythrocytes, higher = more signal, called active from +8 up or from −8 down
[15] = changes in parasitized red cell lysis, either direction – P. falciparum Indochina, OD700, 3 h, PSAC antagonist project, primary screen (AID 1156); conditions: P. falciparum-infected erythrocytes, osmotic lysis, higher = more signal, called active from +8 up or from −8 down
[16] = plasmodial surface anion channel blockers, osmotic lysis – cell-based, P. falciparum Indochina, OD700, 18 h, primary screen (AID 1157); conditions: P. falciparum Indochina infected erythrocytes, osmotic lysis OD700, 18 h; higher = more signal, called active from +8 up or from −8 down
[17] = S6 kinase pathway phospho-S6 level changes – cell-based, A549, cytoblot, luminescence, serum-stimulated, primary screen (AID 1158); conditions: 5 h, higher = more signal;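 also: serum-stimulated A549 lung adenocarcinoma cells; signal is phosphorylated S6 detected by cytoblot immunostaining with HRP secondary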
[18] = target: NADPH oxidase 2 (Homo sapiens) (UniProt P04839); assay: compounds shifting NOX2 Amplex Red fluorescence – cell-based, HEK293-NOX2, PMA-stimulated, NOX inhibitor project, primary screen (AID 1159); conditions: 45 min, higher = more signal, called active from +8 up or from −8 down; also: test concentration not given here
[19] = target: NADPH oxidase 4 (Homo sapiens) (UniProt Q9NPH5); assay: compounds shifting NOX4 Amplex Red fluorescence – cell-based, HEK293-NOX4, tetracycline-induced, NOX inhibitor project, primary screen (AID 1160); conditions: HEK293-NOX4, Amplex Red H2O2 fluorescence, 45 min; higher = more signal, called active from +8 up or from −8 down
[20] = target: NADPH oxidase 5 (Homo sapiens) (UniProt Q96PH1); assay: compounds shifting NOX5 Amplex Red fluorescence – cell-based, HEK293-NOX5, NOX inhibitor project, primary screen (AID 1161); conditions: HEK293-NOX5, ionomycin, 45 min, higher = more signal
Sequence of NADPH oxidase 5 (Homo sapiens) (Q96PH1 whole entry, looked up): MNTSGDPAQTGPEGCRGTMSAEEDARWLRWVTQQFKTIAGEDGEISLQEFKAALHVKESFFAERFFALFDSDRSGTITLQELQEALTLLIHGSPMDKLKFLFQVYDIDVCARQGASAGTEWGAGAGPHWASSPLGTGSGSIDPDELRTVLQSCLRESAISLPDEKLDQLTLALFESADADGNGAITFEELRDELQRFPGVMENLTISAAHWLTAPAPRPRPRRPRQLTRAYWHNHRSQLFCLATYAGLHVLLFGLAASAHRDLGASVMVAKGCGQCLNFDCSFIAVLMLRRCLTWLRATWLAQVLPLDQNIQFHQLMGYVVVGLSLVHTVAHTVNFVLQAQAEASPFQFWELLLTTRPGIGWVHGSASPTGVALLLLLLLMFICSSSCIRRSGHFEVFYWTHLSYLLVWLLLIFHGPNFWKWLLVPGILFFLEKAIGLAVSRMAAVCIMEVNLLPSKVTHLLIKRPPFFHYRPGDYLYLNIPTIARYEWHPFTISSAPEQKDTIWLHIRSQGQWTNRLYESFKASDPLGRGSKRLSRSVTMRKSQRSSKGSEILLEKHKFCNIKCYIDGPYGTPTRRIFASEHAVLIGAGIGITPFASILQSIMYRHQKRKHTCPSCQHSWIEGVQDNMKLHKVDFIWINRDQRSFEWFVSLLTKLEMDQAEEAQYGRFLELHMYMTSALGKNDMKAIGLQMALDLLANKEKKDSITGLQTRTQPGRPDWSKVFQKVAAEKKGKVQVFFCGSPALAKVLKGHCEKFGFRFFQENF

Sequence of Torsin-1A (Homo sapiens) (O14656 whole entry, looked up): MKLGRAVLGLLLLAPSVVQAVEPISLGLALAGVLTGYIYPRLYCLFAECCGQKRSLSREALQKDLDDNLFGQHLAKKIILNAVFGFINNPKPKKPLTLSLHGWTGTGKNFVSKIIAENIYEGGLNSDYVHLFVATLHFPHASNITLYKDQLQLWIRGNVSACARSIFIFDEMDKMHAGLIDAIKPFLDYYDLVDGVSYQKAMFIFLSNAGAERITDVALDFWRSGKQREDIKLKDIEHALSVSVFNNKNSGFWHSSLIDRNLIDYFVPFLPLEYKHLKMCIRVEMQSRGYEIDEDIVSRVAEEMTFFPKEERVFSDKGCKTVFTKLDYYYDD
Sequence of NADPH oxidase 4 (Homo sapiens) (Q9NPH5 whole entry, looked up): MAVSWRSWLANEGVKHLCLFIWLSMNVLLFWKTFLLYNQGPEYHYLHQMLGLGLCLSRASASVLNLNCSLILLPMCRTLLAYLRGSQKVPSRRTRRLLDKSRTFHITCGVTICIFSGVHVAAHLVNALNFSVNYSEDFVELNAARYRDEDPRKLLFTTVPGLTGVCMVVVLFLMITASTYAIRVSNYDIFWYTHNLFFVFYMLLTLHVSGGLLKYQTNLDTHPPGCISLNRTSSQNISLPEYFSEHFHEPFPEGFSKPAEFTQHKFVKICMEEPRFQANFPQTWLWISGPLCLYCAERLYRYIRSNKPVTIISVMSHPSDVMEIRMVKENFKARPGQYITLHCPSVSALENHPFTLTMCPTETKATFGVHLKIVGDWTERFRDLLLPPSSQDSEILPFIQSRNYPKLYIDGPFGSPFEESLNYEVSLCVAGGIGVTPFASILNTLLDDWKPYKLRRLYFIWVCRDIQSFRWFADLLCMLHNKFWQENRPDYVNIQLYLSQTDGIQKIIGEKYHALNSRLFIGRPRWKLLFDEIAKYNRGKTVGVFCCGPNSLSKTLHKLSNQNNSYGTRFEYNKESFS
Sequence of NADPH oxidase 2 (Homo sapiens) (P04839 whole entry, looked up): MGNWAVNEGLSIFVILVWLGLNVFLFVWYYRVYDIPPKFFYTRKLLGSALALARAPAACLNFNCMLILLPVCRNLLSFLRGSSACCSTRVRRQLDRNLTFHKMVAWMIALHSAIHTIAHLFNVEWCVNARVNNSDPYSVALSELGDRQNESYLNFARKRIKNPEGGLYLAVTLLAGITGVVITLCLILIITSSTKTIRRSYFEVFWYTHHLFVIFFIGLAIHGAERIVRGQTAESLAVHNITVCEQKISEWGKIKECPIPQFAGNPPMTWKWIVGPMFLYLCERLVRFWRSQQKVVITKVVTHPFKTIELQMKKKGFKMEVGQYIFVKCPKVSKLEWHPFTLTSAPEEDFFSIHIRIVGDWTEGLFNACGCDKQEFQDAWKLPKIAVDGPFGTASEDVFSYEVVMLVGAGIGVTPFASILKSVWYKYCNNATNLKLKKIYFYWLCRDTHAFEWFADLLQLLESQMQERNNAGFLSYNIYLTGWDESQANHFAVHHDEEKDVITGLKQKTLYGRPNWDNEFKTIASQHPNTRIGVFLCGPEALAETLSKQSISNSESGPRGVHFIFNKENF
Sequence of Streptavidin (Streptomyces avidinii) (P22629 whole entry, looked up): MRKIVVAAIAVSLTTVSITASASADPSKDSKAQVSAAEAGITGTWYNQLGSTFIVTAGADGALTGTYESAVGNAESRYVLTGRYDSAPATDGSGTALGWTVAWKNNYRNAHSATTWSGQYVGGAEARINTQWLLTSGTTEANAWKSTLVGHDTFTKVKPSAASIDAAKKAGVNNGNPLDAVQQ

## O=C(NC1CC1)[C@@H]1c2ccccc2C(=O)N(Cc2ccc(OC(F)(F)F)cc2)[C@H]1c1ccc(CO)cc1
[1]
  composite z-score: 0.227
[2]
  z-score: -2.05 (inactive)
[3]
  z-score: -1.32 (inactive)
[4]
  z-score: 0.441 (inactive)
[5]
  z-score: -0.673 (inactive)
[6]
  composite z-score: -0.894
[7]
  composite z-score: -0.176
[8]
  composite z-score: -0.0394
[9]
  composite z-score: 0.136
[10]
  composite z-score: 0.391
[11]
  z-score: 0.93 (inactive)
[12]
  composite z-score: 0.118
[13]
  z-score: 1.49 (inactive)
[14]
  z-score: -0.538 (inactive)
[15]
  z-score: 2.44 (inactive)
[16]
  z-score: -1.2 (inactive)
[17]
  z-score: 0.358
[18]
  z-score: 0.0746 (inactive)
[19]
  z-score: -0.866 (inactive)
[20]
  z-score: -0.523

## COCCn1c(C(=O)N(C)C)cc2c1C[C@H]1CN(C(=O)c3ccccc3)[C@@](Cc3ccc(OC)cc3)(C(=O)OC)[C@@H]21
[1]
  composite z-score: 0.198
[2]
  z-score: -1.27 (inactive)
[3]
  z-score: 0.491 (inactive)
[4]
  z-score: 0.776 (inactive)
[5]
  z-score: 0.0711 (inactive)
[6]
  composite z-score: 0.572
[7]
  composite z-score: -0.0237
[8]
  composite z-score: 0.236
[9]
  composite z-score: 1.11
[10]
  composite z-score: -0.472
[11]
  z-score: -1.18 (inactive)
[12]
  composite z-score: 0.256
[13]
  z-score: 5.82 (inactive)
[14]
  z-score: 0.846 (inactive)
[15]
  z-score: 1.36 (inactive)
[16]
  z-score: 1.23 (inactive)
[17]
  z-score: -0.164
[18]
  z-score: 0.556 (inactive)
[19]
  z-score: 1.43 (inactive)
[20]
  z-score: 1.24

## NC(=O)NCC#Cc1ccc2c(c1)[C@]1(C(=O)N2)[C@H](c2ccc(OCCO)cc2)N2[C@H](c3ccccc3)[C@H](c3ccccc3)OC(=O)[C@H]2[C@@H]1C(=O)O
[1]
  composite z-score: -0.129
[2]
  z-score: -4.1 (inactive)
[3]
  z-score: -0.626 (inactive)
[4]
  z-score: 0.155 (inactive)
[5]
  z-score: -0.719 (inactive)
[6]
  composite z-score: -0.204
[7]
  composite z-score: -0.128
[8]
  composite z-score: -0.101
[9]
  composite z-score: 0.141
[10]
  composite z-score: -0.501
[11]
  z-score: 0.53 (inactive)
[12]
  composite z-score: -0.0536
[13]
  z-score: 2.54 (inactive)
[14]
  z-score: -0.7 (inactive)
[15]
  z-score: 0.623 (inactive)
[16]
  z-score: -1.3 (inactive)
[17]
  z-score: 1.61
[18]
  z-score: 1.97 (inactive)
[19]
  z-score: 0.325 (inactive)
[20]
  z-score: -0.441

## CC1CC/C=C\[C@H]2OC34C=CCN(C(C)(C)C)C(=O)[C@H]3N(CCCO)C(=O)[C@@H]4C2C(=O)O1 (stereo not given in full)
[1]
  composite z-score: -0.0437
[2]
  z-score: -0.032 (inactive)
[3]
  z-score: 1.08 (inactive)
[4]
  z-score: 0.203 (inactive)
[5]
  z-score: -0.539 (inactive)
[6]
  composite z-score: -0.561
[7]
  composite z-score: -0.128
[8]
  composite z-score: 0.62
[9]
  composite z-score: 2.01
[10]
  composite z-score: -0.757
[11]
  z-score: 0.0581 (inactive)
[12]
  composite z-score: -0.0954
[13]
  z-score: -0.022 (inactive)
[14]
  z-score: 0.571 (inactive)
[15]
  z-score: -0.857 (inactive)
[16]
  z-score: 0.235 (inactive)
[17]
  z-score: 0.337
[18]
  z-score: 0.78 (inactive)
[19]
  z-score: -2.14 (inactive)
[20]
  z-score: 1.25

## O=C1NC(=O)C2C1C=CC(C(O)c1ccc(B(O)O)cc1)N2Nc1ccc(Cl)cc1Cl (stereo not given)
[1]
  composite z-score: -0.0744
[2]
  z-score: -0.245 (inactive)
[3]
  z-score: -0.661 (inactive)
[4]
  z-score: -0.515 (inactive)
[5]
  z-score: 0.763 (inactive)
[6]
  composite z-score: 1.09
[7]
  composite z-score: 0.0074
[8]
  composite z-score: -1.22
[9]
  composite z-score: -0.147
[10]
  composite z-score: -0.589
[11]
  z-score: -2.48 (inactive)
[12]
  composite z-score: 0.199
[13]
  z-score: 1.8 (inactive)
[14]
  z-score: 0.917 (inactive)
[15]
  z-score: -0.577 (inactive)
[16]
  z-score: 0.654 (inactive)
[17]
  z-score: -1.07
[18]
  z-score: -2.66 (inactive)
[19]
  z-score: -5.04 (inactive)
[20]
  z-score: -6.42

## COc1ccc([Si](C)(C)[C@@H]2[C@@H](CC(=O)N3CCC[C@H]3CO)O[C@]3(C(=O)N(Cc4ccc(N5CCOC5=O)cc4)c4ccccc43)[C@H]2C)cc1
[1]
  composite z-score: -0.014
[2]
  z-score: -3.75 (inactive)
[3]
  z-score: -0.0278 (inactive)
[4]
  z-score: 2.4 (inactive)
[5]
  z-score: -1.2 (inactive)
[6]
  composite z-score: 0.084
[7]
  composite z-score: -0.024
[8]
  composite z-score: 0.515
[9]
  composite z-score: 0.557
[10]
  composite z-score: 1.42
[11]
  z-score: 1.3 (inactive)
[12]
  composite z-score: -0.0099
[13]
  z-score: 6.25 (inactive)
[14]
  z-score: 0.176 (inactive)
[15]
  z-score: -1.52 (inactive)
[16]
  z-score: -0.774 (inactive)
[17]
  z-score: 0.615
[18]
  z-score: 2.64 (inactive)
[19]
  z-score: 1.57 (inactive)
[20]
  z-score: 3.85

## C=CCC(OC(C)=O)[C@@H]1[C@@H](N(Cc2ccc(-c3cccc(C(F)(F)F)c3)o2)C(=O)c2ccc(-c3ccccc3)cc2)c2cc(OCCCO)ccc2N1C(=O)c1ccc2ccccc2c1 (stereo not given in full)
[1]
  composite z-score: -0.0266
[2]
  z-score: -0.87 (inactive)
[3]
  z-score: -0.491 (inactive)
[4]
  z-score: -0.477 (inactive)
[5]
  z-score: 0.308 (inactive)
[6]
  composite z-score: 0.177
[7]
  composite z-score: -0.0279
[8]
  composite z-score: -0.756
[9]
  composite z-score: -0.322
[10]
  composite z-score: 1.57
[11]
  z-score: -0.251 (inactive)
[12]
  composite z-score: 0.0718
[13]
  z-score: 0.7 (inactive)
[14]
  z-score: -0.125 (inactive)
[15]
  z-score: 1.36 (inactive)
[16]
  z-score: 0.408 (inactive)
[17]
  z-score: 0.921
[18]
  z-score: -1.99 (inactive)
[19]
  z-score: -1.98 (inactive)
[20]
  z-score: -1.09

## C[N+](C)(C)CCCC[C@@H]1NC(=O)[C@@H]2C[C@H](C(=O)NCc3ccc(F)cc3)[C@H](c3ccc(O)cc3)N2C1=O
[1]
  composite z-score: -0.176
[2]
  z-score: -0.0669 (inactive)
[3]
  z-score: -1.22 (inactive)
[4]
  z-score: 0.692 (inactive)
[5]
  z-score: 0.663 (inactive)
[6]
  composite z-score: -0.369
[7]
  composite z-score: -0.0963
[8]
  composite z-score: 0.965
[9]
  composite z-score: 0.729
[10]
  composite z-score: 1.64
[11]
  z-score: -0.7 (inactive)
[12]
  composite z-score: -0.0186
[13]
  z-score: 0.936 (inactive)
[14]
  z-score: 0.376 (inactive)
[15]
  z-score: -1.65 (inactive)
[16]
  z-score: 0.104 (inactive)
[17]
  z-score: 0.567
[18]
  z-score: 0.274 (inactive)
[19]
  z-score: 0.22 (inactive)
[20]
  z-score: 1.17

## Cc1ccc(S[C@]2(C(=O)NCc3ccccc3)CC(=O)N(Cc3ccccc3C(F)(F)F)[C@@H]2c2ccc(CO)cc2)cc1
[1]
  composite z-score: -0.666
[2]
  z-score: -2.35 (inactive)
[3]
  z-score: -0.937 (inactive)
[4]
  z-score: -0.0888 (inactive)
[5]
  z-score: -0.0177 (inactive)
[6]
  composite z-score: -1.05
[7]
  composite z-score: 0.0391
[8]
  composite z-score: -1.02
[9]
  composite z-score: -0.687
[10]
  composite z-score: -0.998
[11]
  z-score: 0.995 (inactive)
[12]
  composite z-score: -0.012
[13]
  z-score: 0.485 (inactive)
[14]
  z-score: -0.797 (inactive)
[15]
  z-score: -1.37 (inactive)
[16]
  z-score: -0.802 (inactive)
[17]
  z-score: 1.24
[18]
  z-score: -1.69 (inactive)
[19]
  z-score: 0.0366 (inactive)
[20]
  z-score: -0.3
